An excerpt weighted towards active compounds, which were near 1.5% of everything screened.
MEX-5 binding: MEX-5 zinc finger RNA-binding disruptors – biochemical, C. elegans, fluorescence polarization, MLPCN library, primary screen | Zinc finger protein mex-5 (Caenorhabditis elegans), Q9XUB2 | activity score (negative = inhibition of binding), % at 10 µM | MEX-5/FITC-TCR2 RNA binding; hits give low values | 300,000 tested, 0.38% active | AID 1832, 2009;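 active = inhibition past about -25% in most replicates, and total fluorescence under double the plate's negative control median, limit read from the data; inconclusive = replicates evenly split on the limit, or fluorescence at least double controls; inactive = too little inhibition in most replicates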;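 also: 0% = DMSO and -100% = 5 µM competing unlabeled TCR2 RNA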
IDE inh: human IDE inhibitors in live cells, primary screen, fluorescence polarization, HEK cells, FAbetaB substrate | FAbetaB cleavage | 320,000 tested, 0.41% active | inhibition, % at 5.59 µM | Insulin-degrading enzyme (Homo sapiens), P14735;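 active = percent inhibition above the average of all tested compounds plus 3 SD, set per screening campaign, cut at about 16% in these data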;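 also: IDE supplied by intact live HEK cells; FP after avidin binding of uncleaved biotin substrate so inhibition keeps polarization high; 0% = DMSO wells and 100% = 60 µM reference IDE inhibitor Ii1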
Bcl-xL primary: inhibitors of human Bcl-xL, primary screen, biochemical, fluorescence polarization, HTS. Bcl-2-like protein 1 (Homo sapiens), Q07817. GST-Bcl-xL / FITC-Bim BH3 peptide fluorescence polarization. inhibition, % at 10.9 µM. 320,000 tested, 0.7% active;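 active = inhibition above the mean of all tested compounds plus 3 SD, cutoff set per campaign, cut at about 30% in these data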;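 also: 0% = DMSO wells and 100% = unlabeled Bim-BH3 peptide competitor; inhibitors lower millipolarization by displacing the labeled peptide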
MCL1 BIM primary: inhibitors of MCL1 binding to BIM-BH3, primary screen, biochemical, fluorescence polarization. 320,000 tested, 0.68% active. AID 2057, 2009. Induced myeloid leukemia cell differentiation protein Mcl-1 (Homo sapiens), Q07820. inhibition, % at 10.9 µM. GST-MCL1 / FITC-Bim-BH3 fluorescence polarization;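 active = inhibition above the mean inhibition of all tested compounds plus 3 SD, set per campaign, cut at about 40% in these data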;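 also: 0% = DMSO wells and 100% = unlabeled Bim-BH3 peptide control; higher means more loss of mP so more displacement of Bim peptide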
Target sequence (Q07820 whole entry, looked up): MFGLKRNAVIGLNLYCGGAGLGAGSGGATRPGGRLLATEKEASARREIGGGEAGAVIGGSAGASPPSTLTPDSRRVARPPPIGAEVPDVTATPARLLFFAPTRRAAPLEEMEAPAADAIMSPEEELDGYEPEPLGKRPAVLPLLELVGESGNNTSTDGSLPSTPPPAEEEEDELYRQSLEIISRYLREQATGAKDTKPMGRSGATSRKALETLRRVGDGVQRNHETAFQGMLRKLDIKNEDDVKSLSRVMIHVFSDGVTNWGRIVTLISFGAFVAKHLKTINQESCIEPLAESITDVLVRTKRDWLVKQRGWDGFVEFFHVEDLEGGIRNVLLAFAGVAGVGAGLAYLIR
IDE cell activ: human IDE activators in live cells, primary screen, fluorescence polarization, HEK cells, FAbeta-B substrate; Insulin-degrading enzyme (Homo sapiens), P14735; FAbeta-B cleavage; 0% vehicle, 100% cell-free pure enzyme wells; activation, % at 5.96 µM; 340,000 tested, 0.073% active;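 active = activation above the mean of all tested compounds plus 3 SD, set per screening campaign, cut at about 17% in these data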
GLD-1 RNA inh: GLD-1/TGE RNA complex disruptors, primary screen, biochemical, fluorescence polarization; purified GLD-1 + fluorescein TGE RNA; AID 2280, 2010; inhibition, % at 5.96 µM; 320,000 tested, 0.44% active;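 active = percent inhibition above a per-plate cutoff, the plate mean of test compounds plus 3 SD, cut at about 30% in these data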;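 also: 0% = DMSO wells with GLD-1 and probe and 100% = wells lacking GLD-1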
IDE cell inh cf: human IDE inhibitors in live cells, confirmation, fluorescence polarization, HEK cells, FAbetaB substrate | shares compounds with IDE inh | inhibition, % at 5.59 µM | 1,200 tested, 51% active | AID 435028, 2010 | FAbetaB cleavage;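 active = mean inhibition across triplicate wells above the cutoff set by the earlier primary insulin-degrading enzyme screen, cut at about 16% in these data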;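 also: 0% = DMSO wells and 100% = 60 µM reference IDE inhibitor Ii1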
HEK cytotox: cytotoxicity in HEK cells, cytotoxicity control for IDE inhibitor project, cell-based, luminescence | shares compounds with IDE inh | HEK293 cytotoxicity, ATP luminescence | inhibition, % at 5.59 µM | 1,200 tested, 28% active | AID 449730, 2010; in the data active = inhibition above about 22%;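 also: 0% = vehicle wells and 100% = reference cytotoxic drug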
IDE FP artifact: fluorescent or optically active artefacts, dose response, artefact control for IDE inhibitor project, biochemical, fluorescence polarization. shares compounds with IDE inh. FP counterscreen for fluorescent artifacts, IDE probe project. IC50, µM. 30 tested, under 10 active; call rule not given here
The depositor's hits bear a star; i = inactive; ? = inconclusive; / = no result shown.

SMILES	MEX-5 binding	IDE inh	Bcl-xL primary	MCL1 BIM primary	IDE cell activ	GLD-1 RNA inh	IDE cell inh cf	HEK cytotox	others
O=C1c2cccc3c(N4CCCCC4)ccc(c23)C(=O)N1c1ccccc1O	-56*	89*	35*	-5	-115	22	152*	18
O=C1C=C(O)c2cccc(O)c2C1=O	/	-3	12	13	1	8	/	/
Cc1ccc(C)c(-n2sc3ccc(F)cc3c2=O)c1	/	36*	7	10	-22	5	19*	69*
CCN(CC)C(=O)c1ccc(/C=C/c2c[nH]c3ccccc23)[n+](C)c1	?	22*	-68	-130	-23	-166	21*	16
CSCc1c(C(=O)OCC(=O)NC2CCCCC2)oc2ccccc12	/	-2	-1	-2	3	3	/	/
Cc1ccc(NC(=O)c2sc3nc(C)cc(C)c3c2N)cc1	1	21*	5	8	-13	0	8	13
CC(C)(C)NC(=O)NC(=O)CN1CCN(c2cccc(Cl)c2)CC1	1	41*	0	1	-29	-4	22*	13
O=C(O)c1cccc(S(=O)(=O)Nc2ccc(-c3ccccc3)cc2)c1	/	3	/	/	6	6	/	/
Cc1ccc(-c2n[nH]c(=S)c3ccccc23)cc1S(=O)(=O)NCC1CCCO1 (stereo not given)	0	22*	10	1	-11	2	5	16
Cn1c(SCc2nc(-c3ccc(Cl)cc3)no2)nnc1-c1cccs1	0	16*	1	0	-13	-2	8	9
COc1cc(NC(=O)C2=C(C)OCCS2)c(Cl)cc1C(=O)NCCN(C)C	1	4	2	2	5	12	/	/
COc1cc(/C=N\NC(=O)c2ccc(-c3ccccc3)cc2)cc(Br)c1O	0	21*	-4	-3	-10	-1	12	13
COc1c(O)ccc(/C=C(\C#N)c2nc3ccccc3[nH]2)c1[N+](=O)[O-]	-6	17*	7	0	4	-6	3	4
Cn1nc(N)c2c(-c3ccc(Cl)cc3)c(C#N)c(N)nc21	-8	16*	3	-3	-7	9	4	7
NC(=O)COC(=O)CSc1ccc2ccccc2c1	1	2	0	0	5	-1	/	/
Cc1ccc(-c2nc(C(=O)Nc3cccc(C(F)(F)F)c3)cs2)cc1	/	/	/	/	/	/	/	/	IDE FP artifact=>55
COC(=O)/C(C(C)=O)=C(/C=C/C=C/N(C)C)N(C)C	-4	0	12	15	0	7	/	/
CCN1CCC2(CC1)C(C#N)=C(N)Oc1c2sc2nc(C)cc(C)c12	-3	35*	8	1	-15	-26	6	18
O=C1N/C(=N\S(=O)(=O)Cc2ccccc2)S/C1=C/c1cc([N+](=O)[O-])ccc1O	6	40*	-9	-14	-46	-5	75*	9
Cc1c(Cl)cnc(NC(=O)COC(=O)CNC(=O)c2ccccc2)c1Cl	/	0	/	/	5	7	/	/
Cc1nnc(SCCC(=O)Nc2ccccc2Cl)o1	1	3	4	1	1	2	/	/

Screening data from PubChem BioAssay.
